According to PubChem BioAssay (NCI):
This is part of a sample that, as a whole, favours compounds with a hit. Of some 83,000 tested, about 20% had one in any assay.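 The test compound was applied at a single concentration to cells in 96-well plates for 48 hours, and percent growth was recorded.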 Unmarked numbers belong to inactive results. Activity calls are given as the source filed them. Rule for the calls: active = growth percent below 10; inactive = the rest.

The compounds below were run on HL-60(TB) leukemia (assay: NCI-60 one-dose screen, 48 h (100 = growth as untreated, 0 = no growth, -100 = all killed)). Conditions: 10 µM unless noted.

Structure (SMILES) | growth
CCC(C)C1NC(=O)C(CC(C)C)NC(=O)C(C)NC(=O)C(C(C)C)NC(=O)C(CCCCN)NC(=O)C(CC(C)C)NC(=O)C(C(C)C)NC(=O)[C@H](C)NC(=O)C(C(C)CC)NC(=O)C(CCCN=C(N)N)NC(=O)C(CCCCN)NC(=O)C(CCCN=C(N)N)NC(=O)C(CCCCN)NC(=O)C([C@H](C)CC)NC(=O)C(CCCCN)NC1=O (stereo not given in full) | -39.5% (active)
CN(C)CCOC(=O)Nc1ccc(Cl)cc1 | 100%
CC(C)=CCC/C(C)=C/CC/C(C)=C/CC/C=C(\C)CC/C=C(\C)CCC(=O)Nc1ccn(C2OC(CO)C(O)C2(F)F)c(=O)n1 (stereo not given) | -21.3% (active)
COc1cc(C)cc2oc3oc(=O)c(-c4csc(-c5cc6ccccc6oc5=O)n4)cc3c(=O)c12 | 115%
CC(Cc1nnc(SCC(=O)Nc2ccc(I)cc2)n1N)c1ccccc1 (stereo not given) | 158%
Cc1cc2nc3c4cc(N)ccc4n(CCN(C)C)c3nc2cc1C | 4.7% (active)
CCCCCC#CC(=O)O | 97.4%
Cc1cc(-c2ccccc2)nc2ccccc12 | 90.8%
O=[N+]([O-])c1cc(S(=O)(=O)Nc2ccccc2)ccc1Cl | 71.3%
NC(=O)C(O)(c1ccccc1)c1ccccc1 | 99%
CCCCCCCO | 114%
COc1cc2c(cc1OC)C(=O)C(CC1CCN(C(=O)Nc3ccc(C)cc3)CC1)C2 (stereo not given) | 125%
O=C1c2ccccc2C(=O)c2c1c(C(=O)NCc1ccccc1)c1ccccn21 | 88.7%
CCOC(=O)C1=CSC2=NC3=C(CCC/C3=C\c3cc(OC)c(OC)c(OC)c3)C(c3cc(OC)c(OC)c(OC)c3)N12 (stereo not given) | 51.5%
c1ccc([C@H]2CN3CCSC3=N2)cc1 | 99.1%
COc1ccc2nc3cc(Cl)ccc3c(N3CCN(c4ccnc(N5CCN(C)CC5)n4)CC3)c2c1 | 29.8%
Cc1c(NCC(=O)Nc2nc3ccccc3[nH]2)c(=O)n(-c2ccccc2)n1C | 98.5%
CC1(C)NC(=O)c2[nH]c3c(Cl)c(Cl)ccc3c2C1C#N (stereo not given) | 65.4%
O=C(Nc1cc(Cl)cc2c1-c1ccc(Cl)cc1C2O)C(Cl)Cl (stereo not given) | 76.2%
Nc1ccc2c(c1)C(=O)C(=O)c1c-2nc2ccccn12 | -47.3% (active)

Structure (SMILES) | growth
COc1ccc(-c2cn3c(C(=O)Nc4ccccc4Cl)c(-c4ccccc4)c4c3n2CCCC4)cc1 | 83.4%
CCOC(=O)c1c(C)nc(C)c(C(=O)OCC)c1-c1cccnc1 | 61.1%
Cc1cc(N=C2C=CC(=[N+](C)C)C=C2)c(N)cc1N | 122%
COc1ccc(/C=N/C2=C(C#N)C(c3ccc(N(C)C)cc3)c3ccc4ccccc4c3O2)cc1 (stereo not given) | 19.6%
Cc1csc2ccc(Cl)cc12 | 110%
CCC[S@@](=O)c1ccc2nc(NC(=O)OC)[nH]c2c1 | 56.6%
COc1ccc(/C=C(\C#N)c2cc3ccccc3n2S(C)(=O)=O)cc1 | 89.6%
Oc1ccc(CCl)c2cccnc12 | 81%
CC(=O)OCC1SC(OC(C)=O)C(NC(=O)/C=C/CCl)C(OC(C)=O)C1OC(C)=O (stereo not given) | 79.9%
COc1cc(C(=C2O[C@@H]([C@H]3COC(C)(C)O3)[C@H]3OC(C)(C)O[C@@H]23)c2cc(OC)c(OC)c(OC)c2)cc(OC)c1OC | 107%
O=C(Nc1ccc(Cl)c(Cl)c1)OCc1ccco1 | 32.1%
c1ccc(Cn2nc3c(c2-c2ccccc2)-c2oncc2CC3)cc1 | 92.2%
CNCCCNc1ccnc2cc(Cl)ccc12 | -25% (active)
CCOC(=O)CNS(=O)(=O)CC(=O)c1ccccc1 | 102%
O=c1[nH]cnc2c1C(c1ccc(Br)cc1)c1sc3c(F)cccc3c1O2 (stereo not given) | 99.4%
C=C(C)[C@@H]1CC[C@]2(COCCCN)CC[C@]3(C)[C@H](CC[C@@H]4[C@@](C)(CCCNCCCN)[C@H](C(=C)C)CC[C@]43C)[C@@H]12 | -9.28% [100 µM] (active)
COc1ccccc1-n1c(-c2cc(O)ccc2C)cn2c3c(=O)[nH]c(=O)n(C)c3nc12 | 110%
COc1cc2cc(NCc3ccc(Cl)cc3)nc(C)c2cc1OC | 31.3%
O=C1/C(=C/c2ccccc2)CCC/C1=C\c1ccccc1 | 97.8%
Nn1c(SCC(=O)Nc2ccc(Cl)cc2)nnc1-c1cc(F)c(Cl)cc1Cl | 84.5%
